Experimental data reported in PubChem BioAssay (EPA / NIEHS).
Inconclusive results are not listed. The source made the active and inactive calls. The calls were made as follows: active = hit-call score of the fitted dose curve at least 0.9, where 1 is the maximum; inconclusive = response in the unintended direction; inactive = score below 0.9.

How the values were obtained:
[1] = TOX21_p53_BLA_p2_viability: Viability Assessment in the Tox21 HCT-116 p53 Agonism Beta-lactamase Assay, Phase 2 (AID 2283591);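 also: compound exposure lasted 16 h at 37 °C; actives lower the ATP signal meaning cytotoxicity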
Method in brief: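 HCT116 p53-bla cells, 4000/well, dosed after 5 h plating (217-fold dilution of DMSO stocks) and incubated 16 h at 37C. Viability taken as cellular ATP by CellTiter-Glo luminescence after 30 min RT; signal loss marks cytotoxicity.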

[2] = target: Cellular tumor antigen p53 (Homo sapiens) (UniProt P04637); test: TOX21_p53_BLA_p2_ratio: Tox21 HCT-116 p53 Agonism Beta-lactamase Assay, Ratio, Phase 2 (AID 2283592)
Method in brief: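 Human colon HCT116 cells with an inducible p53 beta-lactamase reporter are exposed to test chemicals for 16 h at 37C. Reporter induction is read as the 460/530 nm emission ratio after CCF4-AM loading, normalized to DMSO.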

[3] = TOX21_p53_BLA_p3_viability: Viability Assessment in the Tox21 HCT-116 p53 Agonism Beta-lactamase Assay, Phase 3 (AID 2283593);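 also: cells exposed to compound for 16 h before reading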
Method in brief: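 HCT116 cells, 4000/well, dosed 5 h after plating by pin transfer (217-fold dilution from DMSO stock) and incubated 16 h at 37C, 5% CO2. Viability read as ATP luminescence with CellTiter-Glo after 30 min at room temperature.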

[4] = TOX21_p53_BLA_p4_viability: Viability Assessment in the Tox21 HCT-116 p53 Agonism Beta-lactamase Assay, Phase 4 (AID 2283597);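 also: hits lower the luminescence signal meaning cytotoxicity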
Method in brief: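 Luminescent ATP readout (CellTiter-Glo, 30 min, room temperature) in the same wells as the p53 bla ratio. HCT116 cells were treated for 16 h at 37C with DMSO-dissolved compounds.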

[5] = target: Cellular tumor antigen p53 (Homo sapiens) (UniProt P04637); test: TOX21_p53_BLA_p5_ratio: Tox21 HCT-116 p53 Agonism Beta-lactamase Assay, Ratio, Phase 5 (AID 2283599)
Method in brief: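 HCT-116 p53-bla cells (4000/well) plated 5 h, dosed with compound (217-fold DMSO dilution) for 16 h at 37 C; CCF4-AM substrate 2 h at room temperature. Activity is the 460/530 nm emission ratio (405 nm excitation), fitted in gain-of-signal direction versus DMSO.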

[6] = target: Cellular tumor antigen p53 (Homo sapiens) (UniProt P04637); test: TOX21_p53_BLA_p3_ratio: Tox21 HCT-116 p53 Agonism Beta-lactamase Assay, Ratio, Phase 3 (AID 2283596)
Method in brief: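 HCT116 p53-bla cells (4000/well) given compound in DMSO (217-fold dilution) after 5 h, incubated 16 h at 37C. CCF4-AM substrate 2 h at room temperature; 460/530 nm emission ratio, gain fitted against DMSO.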

[7] = TOX21_p53_BLA_p5_viability: Viability Assessment in the Tox21 HCT-116 p53 Agonism Beta-lactamase Assay, Phase 5 (AID 2283600)
Method in brief: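 Seeded cells (4000/well) settle 5 h before compound addition. Plates then incubate 16 h at 37C, receive FRET substrate for 2 h, and finally CellTiter-Glo, with luminescence measured after a 30 min room-temperature incubation.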

[8] = target: Cellular tumor antigen p53 (Homo sapiens) (UniProt P04637); test: TOX21_p53_BLA_p4_ratio: Tox21 HCT-116 p53 Agonism Beta-lactamase Assay, Ratio, Phase 4 (AID 2283601)
Method in brief: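 HCT-116 p53 beta-lactamase reporter cells (4000/well) preincubated 5 h, then compound (217-fold dilution of DMSO stock) for 16 h at 37C. CCF4-AM substrate added 2 h at room temperature; 460/530 nm emission ratio fitted upward versus DMSO.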

PGR (gene 5241) = PGR (gene 5241) (UniProt P06401); test: TOX21_PR_BLA_Followup_Antagonist_ratio: Tox21 HEK293 Progesterone Receptor (PR) Antagonism Beta-lactamase Follow-Up Assay, Ratio (AID 2283934)
Method in brief: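 HEK293T PR-UAS-bla, 2% CS-FBS; 6 hr plating, then cpd + R5020 (1 nM final), 16 hr 37C/5% CO2. B/G FRET substrate 2 h RT. Ratio ch2/ch1 vs DMSO; CellTiter-Glo viability multiplexed, autofluorescence checked.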

Measured: outcome

Chain of Cellular tumor antigen p53 (Homo sapiens) (P04637 whole entry, looked up): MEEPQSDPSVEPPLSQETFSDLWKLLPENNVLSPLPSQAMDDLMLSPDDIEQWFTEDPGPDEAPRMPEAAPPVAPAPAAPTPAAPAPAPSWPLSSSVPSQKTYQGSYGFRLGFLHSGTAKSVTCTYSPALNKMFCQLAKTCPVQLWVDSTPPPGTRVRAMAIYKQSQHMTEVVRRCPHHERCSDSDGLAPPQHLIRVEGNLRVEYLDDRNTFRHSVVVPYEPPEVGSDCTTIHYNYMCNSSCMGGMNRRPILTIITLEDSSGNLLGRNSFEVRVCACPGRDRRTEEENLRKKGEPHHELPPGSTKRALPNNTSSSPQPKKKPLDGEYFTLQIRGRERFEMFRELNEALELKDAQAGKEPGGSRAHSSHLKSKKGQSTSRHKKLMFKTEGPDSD
Chain of PGR (gene 5241) (P06401 whole entry, looked up): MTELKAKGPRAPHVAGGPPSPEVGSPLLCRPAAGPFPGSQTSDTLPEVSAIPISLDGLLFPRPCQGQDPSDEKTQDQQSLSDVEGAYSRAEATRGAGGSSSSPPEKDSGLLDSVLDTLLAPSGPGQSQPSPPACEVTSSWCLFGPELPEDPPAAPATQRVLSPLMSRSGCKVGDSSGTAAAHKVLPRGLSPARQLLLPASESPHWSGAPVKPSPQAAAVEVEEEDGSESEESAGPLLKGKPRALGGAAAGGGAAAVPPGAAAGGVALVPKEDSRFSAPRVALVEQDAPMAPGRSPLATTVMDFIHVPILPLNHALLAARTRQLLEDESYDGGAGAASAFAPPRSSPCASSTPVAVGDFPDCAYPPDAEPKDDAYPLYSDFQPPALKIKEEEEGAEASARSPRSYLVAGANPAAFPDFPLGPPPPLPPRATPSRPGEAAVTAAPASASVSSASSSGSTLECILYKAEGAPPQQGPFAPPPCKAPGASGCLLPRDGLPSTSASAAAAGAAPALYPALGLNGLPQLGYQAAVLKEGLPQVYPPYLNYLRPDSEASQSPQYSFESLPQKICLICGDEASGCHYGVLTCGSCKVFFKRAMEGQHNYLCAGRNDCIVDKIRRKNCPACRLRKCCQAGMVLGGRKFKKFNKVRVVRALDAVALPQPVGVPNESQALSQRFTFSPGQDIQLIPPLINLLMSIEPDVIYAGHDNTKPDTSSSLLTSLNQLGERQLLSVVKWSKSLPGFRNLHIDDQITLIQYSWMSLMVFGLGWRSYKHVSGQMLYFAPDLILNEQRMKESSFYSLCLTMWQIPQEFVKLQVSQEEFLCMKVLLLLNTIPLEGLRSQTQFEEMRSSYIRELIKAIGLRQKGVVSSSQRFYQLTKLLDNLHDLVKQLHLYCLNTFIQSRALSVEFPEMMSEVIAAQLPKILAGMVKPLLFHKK

CC(C)OCC1CO1 (configuration not stated)
inactive: [1] | [2] | [3] | [4] | [5]

COc1cc(C)c(Cc2cnc(N)nc2N)cc1OC
inactive: [1] | [2] | [3] | [4] | [5]

C[C@]12CCC(=O)C[C@@H]1CC[C@@H]1[C@@H]2CC[C@]2(C)C=CC[C@@H]12
inactive: [1] | [2] | [3] | [6] | [7] | [8]

CC(O)[C@@H]1NC(=O)[C@H](Cc2ccccc2)NC(=O)[C@H](C(C)O)NC(=O)[C@H](CCCCN)NC(=O)[C@H](Cc2c[nH]c3ccccc23)NC(=O)[C@H](Cc2ccccc2)NC(=O)[C@H](Cc2ccccc2)NC(=O)[C@H](CC(N)=O)NC(=O)[C@H](CCCCN)NC(=O)[C@@H](NC(=O)CNC(=O)[C@H](C)N)CSSC[C@@H](C(=O)O)NC(=O)[C@H](CO)NC1=O (some centres not stated)
inactive: [1] | [2] | [3] | [6] | [7] | [8]

C=C(C)C(=O)OCCN(CC)CC
inactive: [1] | [2] | [3] | [4] | [5]

CCN(CC)CCNC(=O)c1cc(Cl)c(N)cc1OC
inactive: [1] | [2] | [3] | [6] | [7] | [8]

O=C1C2CC3CC1CC(O)(C3)C2
inactive: [1] | [2] | [3] | [6] | [8]

COc1cc2c(cc1OC)-c1cc3ccc(OC)c(OC)c3c[n+]1CC2
inactive: [1] | [2] | [3] | [6] | [7]

O=C(CCCCC(=O)Nc1c(I)cc(I)c(C(=O)O)c1I)Nc1c(I)cc(I)c(C(=O)O)c1I
inactive: [1] | [2] | [3] | [4] | [5]

CC(=O)OCC(=O)[C@@]1(O)CCC2C3CCC4=CC(=O)CC[C@]4(C)C3C(O)C[C@@]21C (some centres not stated)
inactive: [1] | [2] | [3] | [6] | [7] | [8] | PGR (gene 5241)

O=C(O)C=CC(=O)Nc1ccc(S(=O)(=O)Nc2nccs2)cc1
inactive: [1] | [2] | [3] | [4]

NC(=O)c1ncn([C@@H]2O[C@H](CO)[C@@H](O)[C@H]2O)c1N
inactive: [1] | [2] | [3] | [6] | [7] | [8]

CCCC(CCC)C(N)=O
inactive: [1] | [2] | [3] | [6] | [8]

C[N+](C)(CCCCCC[N+](C)(C)C1c2ccccc2-c2ccccc21)C1c2ccccc2-c2ccccc21
inactive: [1] | [2] | [3] | [4]

C1OCOCO1
inactive: [1] | [2] | [3] | [6] | [7] | [8]

CCO
inactive: [1] | [2] | [3] | [6] | [7] | [8]

Cc1ccccc1OCC(O)CO (configuration not stated)
inactive: [1] | [2] | [3] | [6] | [7] | [8]
